Compound activity from PubChem BioAssay.
The list is not random: actives were taken first. Their share in the collection is about 5.4%.
PNC assembly inh – High Content Assay for Compounds that inhibit the Assembly of the Perinucleolar Compartment | PC3M PTB-GFP, PNC prevalence imaging, 16 h; stronger effect = lower value | activity change (PNC), negative = inhibition, % at 10 µM | actives 3.1% (n = 140,000) | AID 2417, 2010;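 active means readout at or below -70, meaning at least 70% loss of cells showing the perinucleolar compartment, a nuclear body marking cancer cells; inconclusive means readout between -30 and a set limit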;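 further: plate controls were DMSO wells for no effect and camptothecin positive control wells for full effect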
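PC3M cells stably expressing PTB-GFP, 750–1000 cells/well, treated 16 h at 37 °C with compound (23 nl of library stock), in duplicate. After paraformaldehyde fixation and Hoechst stain, imaged at 20x; PNC prevalence scored by image analysis.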
ALOX15B inhib – qHTS Assay for Inhibitors of 15-hLO-2 (15-human lipoxygenase 2). Polyunsaturated fatty acid lipoxygenase ALOX15B (Homo sapiens), O15296. actives 0.56% (n = 110,000). purified 15hLO-2, xylenol orange hydroperoxide absorbance. AID 881, 2007. Potency, µM (highest dose often 57.1 µM), for the others: at the top dose activity change, negative = inhibition, hits mostly inhibitors; further: potency means the concentration at half of the fitted maximal effect; nearly all actives have a fitted effect of over 60% in size
Target sequence (O15296 whole entry, looked up): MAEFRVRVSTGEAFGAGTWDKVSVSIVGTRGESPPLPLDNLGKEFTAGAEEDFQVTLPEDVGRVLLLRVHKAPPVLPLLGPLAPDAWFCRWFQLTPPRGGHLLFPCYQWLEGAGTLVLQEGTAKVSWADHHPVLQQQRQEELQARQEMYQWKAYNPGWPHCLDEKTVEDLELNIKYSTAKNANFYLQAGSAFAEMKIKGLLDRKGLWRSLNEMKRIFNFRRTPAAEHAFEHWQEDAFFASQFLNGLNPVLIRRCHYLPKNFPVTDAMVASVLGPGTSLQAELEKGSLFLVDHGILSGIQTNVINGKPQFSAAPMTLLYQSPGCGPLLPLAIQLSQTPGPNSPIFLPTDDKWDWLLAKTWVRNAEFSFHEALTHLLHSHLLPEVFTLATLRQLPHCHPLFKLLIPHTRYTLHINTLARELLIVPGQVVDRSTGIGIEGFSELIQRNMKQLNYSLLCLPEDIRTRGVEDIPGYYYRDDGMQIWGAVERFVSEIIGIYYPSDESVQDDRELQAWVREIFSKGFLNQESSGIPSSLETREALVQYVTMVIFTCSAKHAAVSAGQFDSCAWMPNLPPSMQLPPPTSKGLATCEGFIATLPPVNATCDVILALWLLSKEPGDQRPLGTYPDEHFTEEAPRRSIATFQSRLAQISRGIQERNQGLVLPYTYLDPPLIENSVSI
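Read-out: hydroperoxide product oxidises ferrous iron, measured as xylenol orange complex via the 573-to-405 nm absorbance ratio after 30 min. Reaction: 50 nM enzyme, 15 min compound preincubation, 45 uM arachidonic acid, 90 min RT, Hepes pH 7.5 with Triton X-100.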
HPGD inh – qHTS Assay for Inhibitors of HPGD (15-Hydroxyprostaglandin Dehydrogenase); 15-hydroxyprostaglandin dehydrogenase [NAD(+)] (Homo sapiens), P15428; purified HPGD, NADH fluorescence kinetic, PGE2 substrate; Potency, µM, inactives show top-dose activity change, negative = inhibition, most hits filed as inhibitors; actives 4.3% (n = 150,000); AID 894, 2007; active means well fitted inhibition curve with a large enough effect, not every such curve was filed as active; inconclusive means small, poorly fitted or top-dose-only effect, or another doubt; inactive means no such curve, though single readings can be large or run the other way; further: potency means the concentration at half of the fitted maximal effect
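NADH formation kinetics: reaction with 30 uM PGE2 and 1 mM NAD+ (final), 20 nM enzyme, Tris-HCl pH 8 with Tween 20, after 15 min compound preincubation at room temperature. Fluorescence change, last versus first of five reads.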
ALOX12 inhib – qHTS Assay for Inhibitors of 12-hLO (12-human lipoxygenase); Polyunsaturated fatty acid lipoxygenase ALOX12 (Homo sapiens), P18054; purified 12-hLO, xylenol orange hydroperoxide absorbance; Potency, µM (highest dose often 57.1 µM), inactives show at the highest dose activity change, negative = inhibition, actives largely listed as inhibitors; actives 0.12% (n = 150,000); further: potency means the concentration at half of the fitted maximal effect; nearly all actives have a fitted effect of over 55% in size
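Hydroperoxide formation by human 12-lipoxygenase from 40 uM arachidonic acid was followed colorimetrically via ferric-xylenol orange complex, using the 573/405 nm absorbance ratio. Enzyme concentration was 150 nM, with 30 min reaction at room temperature.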
IMPase inh – qHTS Assay for Identifying the Cell-Membrane Permeable IMPase Inhibitors; CHO-M1 cells, IP1 accumulation, HTRF TR-FRET ratio; inhibition (IP1 accumulation), % at 46.1 µM; 120,000 tested, under 10 active; active means well fitted curve in the direction sought with a large enough effect in the signal ratio, not every such curve was filed as active; inconclusive means small, poorly fitted or top-dose-only effect, or a change in a side signal; inactive means no such curve, though single readings can be large or run the other way; the % refers to the signal ratio;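 further: cells stimulated with carbachol in lithium chloride buffer; plate controls were DMSO basal wells for no effect and reference inhibitor wells for full effect; higher means more IMPase inhibition seen as more IP1 and lower FRET ratio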
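CHO-M1 cells (CHO stably expressing M1 receptor), compound up to 46 uM final, stimulated with carbachol (50 uM as added) in buffer with 50mM LiCl, pH 7.4, 30 min at 37C. Cytosolic IP1 read by TR-FRET; AC50 from Hill fits.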
IMPase Li cell – qHTS Assay for Identifying the Cell-Membrane Permeable IMPase Inhibitors: Potentiation with Lithium | actives 0.35% (n = 210,000) | CHO-M1 cells, IP1 TR-FRET (IP-One), carbachol + lithium | AID 1457, 2008 | Potency, µM (top dose mostly 59.4 µM), for the others: at the highest dose activity, negative = IMPase inhibition, hits mostly inhibitors;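 further: IP1 builds up when IMPase is blocked and the TR-FRET signal falls; potency means the concentration at half of the fitted maximal effect; plate controls were basal vehicle for no effect and high inhibitor control for full effect; nearly all actives have a fitted effect of over 50% in size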
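Readout is a homogeneous TR-FRET IP1 immunoassay (Ex 320, Em 665 and 620), where raised cytosolic IP1 lowers signal. Cells were CHO-M1 treated 30 min at 37C with test compounds plus a little lithium; AC50 values came from Hill-equation fitting.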
An asterisk follows results filed as active; u = inconclusive; x = no result given; [ ] = remark or other dose. Unless noted, the call rests on the fitted dose curve; in most records, active means well fitted curve in the direction sought with a large enough effect; inconclusive means small, poorly fitted or top-dose-only effect, or another doubt; inactive means no such curve, though single readings can be large; an effect the other way counts as inactive or inconclusive. Unless noted, on the % scale 0 is the no-effect control and ±100 the full control effect.

SMILES	PNC assembly inh	ALOX15B inhib	HPGD inh	ALOX12 inhib	IMPase inh	IMPase Li cell
CN(C)/C=C(/C#N)C(=O)c1cccc(Oc2ccc(C(C)(C)C)cc2)c1	-3.7	18.1%	22.4µM*	14.4%	3.1	36.1%[38.3 µM]
COC(=O)c1ccc(Sc2ccc(C)cc2)c(N)c1	u	-16.7%	u	-5.7%	3.9	-11.0%[38.3 µM]
CCOC(=O)c1sc(N(Cc2ccccc2)C(=O)COC(=O)c2ccccc2O)nc1C	-28.7	x	20µM*	3.2%	x	8.1%
COc1ccccc1-c1ccc(Nc2ccc(C(=O)N3CCOCC3)cc2)nn1	163.9	x	7.94µM*	0.0%	-0.1	5.1%
COCCCNC(=O)CC(C)c1ccccc1 (centres undefined)	-3.1	x	15.8µM*	3.0%	x	4.9%
CCCn1c(-c2ccc(F)cc2)nc2c(NCCN(CC)CC)nc(C)nc21	x	32.4%	u	2.1%	x	-0.1%
O=C(NCCCNc1ccc([N+](=O)[O-])cc1)C(F)(F)F	24.8	x	20µM*	u	x	12.2%
CCCOC(=O)c1ccc(NC(=O)c2ccoc2C)cc1	u	x	31.6µM*	7.3%	7.2	20.6%
O=C(COc1ccc(F)cc1)NNC(=O)c1cc2ccccc2oc1=O	-87.6*	x	-15.7%	-1.2%	x	-2.9%
COCCCNC(=O)/C=C/c1ccc(Cl)cc1	0.3	3.0%	-20.6%	-0.9%	-1.7	-3.4%[38.3 µM]
Cc1ccc(C2CC(=O)Nc3cc4c(cc32)OCCO4)cc1Br (centres undefined)	x	x	x	x	10.3	x
Cc1ccc(CN2C(=O)SC(Nc3ccc(Cl)cc3)C2=O)cc1 (centres undefined)	x	x	x	x	0.0	x
CCCCOC(=O)Nc1ccc(C(N)=O)cc1	u	1.6%	-3.5%	2.6%	1.7	11.0%[38.3 µM]
CCCC/C=C/C(NC(=O)c1ccccc1)c1ccccc1 (centres undefined)	x	-1.5%	-5.5%	-1.9%	x	6.2%
Cc1ccc(C2(C)NC(=O)N(CC(=O)NCc3cccs3)C2=O)cc1 (centres undefined)	-108.4*	x	u	-10.1%	x	-8.8%
O=C(O)c1ccccc1C(=O)c1cccs1	u	5.5%	-10.1%	-7.3%	19.9[9.22 µM]	-31.0%[38.3 µM]
Cc1sc2nc(C3CC3)nc(SCC(=O)N3c4ccccc4CC3C)c2c1C (centres undefined)	-108.0*	9.1%	-13.5%	-4.4%	u	5.3%[38.3 µM]
Cc1cc(C(=O)NCc2cccs2)cs1	-8.3	0.9%[2.29 µM]	28.2µM*	3.6%	-9.5	10.9%[38.3 µM]
C=CC1CO1 (centres undefined)	x	1.5%	0.9%	-1.2%	x	-5.3%
O=C(NCc1cccs1)c1ccccc1	28.8	-6.1%	25.1µM*	4.3%	3.0	-1.5%[38.3 µM]
O=C(CSc1nnc(-c2ccccc2F)o1)N1CCc2ccccc21	x	x	x	x	18.7	x
CCc1ccc(C(=O)CSc2n[nH]c(C)n2)cc1	-29.8	-9.1%	35.5µM*	-17.6%	-5.3	-2.1%[38.3 µM]
Cc1cccc(C(=O)Nc2cccc(OC(=O)c3cccc(C)c3)c2)c1	u	10.6%	-2.8%	-6.0%	5.3	15.4%[38.3 µM]
Cn1cc(/C=N/n2cnc3scc(-c4ccccc4)c3c2=O)c2ccccc21	-112.6*	-8.3%	-29.9%	-3.1%	7.3	7.3%[38.3 µM]
O=c1[nH]nc(Cc2ccccc2)c2ccccc12	3.4	0.5%	-16.2%	-1.4%	-6.1	19.4%[38.3 µM]
SMILES	PNC assembly inh	ALOX15B inhib	HPGD inh	ALOX12 inhib	IMPase inh	IMPase Li cell
Cc1ccc(Oc2coc3cc(OCC(=O)NC4CCCCC4)ccc3c2=O)cc1	x	x	x	x	-9.3	x
CC(NC(=O)c1cccs1)c1ccc2c(c1)OCO2 (centres undefined)	u	-2.0%	-19.8%	1.8%	3.7	38.5%[38.3 µM]
c1ccc(-n2c(SCC3CCCCO3)nnc2-c2cnccn2)cc1 (centres undefined)	-28.4	20.4%	28.2µM*	-4.2%	3.2	-9.1%[38.3 µM]
CN(C)CCCOC1C(C(O)CO)OC2OC(C)(C)O[C@@H]21 (some centres undefined)	x	-7.0%	-6.5%	0.1%	x	12.6%
O=C(CSc1nnc(-c2ccco2)n1Cc1ccccc1)c1ccccc1	-21.8	-6.3%	28.2µM*	-9.9%	11.6	7.3%[38.3 µM]
Clc1ccc(OCCCc2nc(-c3ccncc3)no2)c(Cl)c1	3.6	22.9%	28.2µM*	-15.2%	5.2	19.6%[38.3 µM]
NC(=S)c1cc2ccc(O)cc2oc1=O	8.5	u	u	-11.5%	u	3.16µM*
Cc1ccc(CC(=O)Nc2nc3c(s2)CCCC3)cc1	-100.3*	12.8%	-11.0%	1.5%	2.0	25.4%[38.3 µM]
CCCCCc1nnc(NC(=O)Cn2cnc3ccccc3c2=O)s1	-110.8*	x	-4.6%	-1.2%	1.5	-0.9%
CCCn1c(SCC(=O)c2cc(C)ccc2C)n[nH]c1=O	2.2	-7.6%	-4.8%	5.4%	4.7	11.9%[38.3 µM]
CC(C)c1ccc(/C=C/C(=O)N2CCCCCC2)cc1	u	x	14.1µM*	-6.7%	x	4.8%
O=C(CCC1CCCCC1)NCc1cccs1	2.4	-10.0%	10µM*	3.0%	-4.1	27.3%[38.3 µM]
C[C@H](CN(C)C)C(=O)c1ccccc1C(=O)O	x	2.4%[11.4 µM]	-10.3%	-5.6%[11.4 µM]	x	-2.7%
O=C(CCCOc1ccc(Cl)cc1Cl)Nc1ccncc1	11.2	32.6%	14.1µM*	-12.6%	-8.6	22.2%[38.3 µM]
Cc1cc(OCC(=O)Nc2cc(-c3nn4c(C)nnc4s3)ccc2C)ccc1Cl	-27.1	-15.7%	-22.9%	-1.3%	0.8	28.2µM*
Cc1ccc(-c2[nH]ncc2/C=N/n2c(COc3ccccc3C)nc3ccccc3c2=O)cc1	-27.8	x	-2.6%	-1.9%	x	13.9%
CCOC(=O)CSC1=NC(=O)/C(=C\c2ccc(OC(C)=O)cc2)S1	4.4	-26.6%	25.1µM*	-4.8%	-8.3	6.8%[38.3 µM]
O=C(N/N=C/c1sc(N2CCOCC2)nc1-c1ccccc1)c1ccccc1O	20.7	x	-21.5%	1.9%	x	21.9%
Cc1ccccc1-n1c(=O)cc(N2CCc3ccccc32)[nH]c1=O	-108.4*	-4.7%	-20.8%	3.5%	-0.7	23.0%[38.3 µM]
Cc1cc(Cl)ccc1OCCCC(=O)N1CCOCC1	u	12.8%	-14.9%	-9.0%	-7.8	-3.2%[38.3 µM]
O=C(O)CNC(=O)[C@H]1NC(C(F)(F)F)(C(F)(F)F)OC1(C(F)(F)F)C(F)(F)F	x	-8.6%[11.4 µM]	-0.4%	-0.3%[11.4 µM]	x	-13.5%
